Source: PubChem
Sampled rows, rich in hits. Any-hit rate of the full collection: about 7%.
proKLK7 act – activates the human kallikrein-7 zymogen; purified proKLK7, EDANS-DABCYL substrate fluorescence; 100% is mature enzyme control, 0% vehicle; hit rate 0.9% among 370,000; activation, % at 7 µM; P49862;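 active means activation above the mean of all tested compounds plus 3 SD, computed per campaign excluding outliers beyond control limits, cut at about 13% in these data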
Target sequence (P49862 whole entry, looked up): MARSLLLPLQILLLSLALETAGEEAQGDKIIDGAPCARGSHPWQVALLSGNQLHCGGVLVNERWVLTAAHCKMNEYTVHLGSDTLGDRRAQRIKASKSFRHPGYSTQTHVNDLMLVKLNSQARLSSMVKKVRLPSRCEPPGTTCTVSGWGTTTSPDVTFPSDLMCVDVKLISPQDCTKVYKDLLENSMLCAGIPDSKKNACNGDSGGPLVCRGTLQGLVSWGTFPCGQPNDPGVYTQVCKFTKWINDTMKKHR
ADAM17 inh – inhibitors of human ADAM17. P78536. hit rate 0.83% among 370,000. inhibition, % at 6.95 µM. recombinant ADAM17, EDANS/DABCYL FRET peptide cleavage. AID 720648;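 active means inhibition above the mean of compounds lying between control limits plus 3 SD, set per campaign, cut at about 8.5% in these data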;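 further: 0% = DMSO-only wells as the low control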
ADAM10 inh – inhibitors of human ADAM10 | inhibition, % at 7 µM | hit rate 0.62% among 370,000 | recombinant ADAM10, EDANS/DABCYL FRET peptide cleavage, 3 h | O14672;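 active means inhibition above a per-campaign cutoff equal to the mean of compounds falling between control-based bounds plus 3 SD, cut at about 20% in these data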;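 further: 0% = DMSO wells while the 100% control is not disclosed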
AHR activator – activates the human aryl hydrocarbon receptor; P35869; AHR-responsive luciferase reporter cells, luminescence; activation, % at 5 µM; hit rate 2.5% among 320,000; AID 2796; in the data active means activation above about 47%;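 further: 0% = vehicle wells and 100% = reference agonist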
rCAG binder – binds r(CAG) RNA repeats; r(CAG) RNA repeat, TO-PRO-1 dye displacement fluorescence; inhibition, % at 3 µM; hit rate 1.3% among 370,000; AID 651821;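 active means inhibition above the plate cutoff, the mean of all test compounds on that plate plus 3 SD, cut at about 35% in these data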;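 further: 0% = DMSO alone and 100% = 100 µM mitoxantrone as full dye displacement; higher means more dye released from RNA so lower well fluorescence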
NR3A LBD binder – modulates the human NR3A ligand-binding domain; NR3A LBD differential scanning fluorimetry, Tm shift; 0% = protein alone, 100% = glycine-bound protein; Tm shift relative to glycine control, % at 25 µM; hit rate 2.5% among 340,000; AID 1259313;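 active means melting temperature shift of at least 10% of the positive control shift, at one fixed dose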
An asterisk follows results filed as active; i = inactive; . = no result shown.

SMILES	proKLK7 act	ADAM17 inh	ADAM10 inh	AHR activator	rCAG binder	NR3A LBD binder
CCn1c(-c2ccc(N(C)C)cc2)nc2ccccc21	2	-349	i	54*	-6	-2
O=C(NCc1ccc(F)cc1F)[C@@H]1CCCN1C(=O)[C@@H]1CCCN1C(=O)c1ccc(Cl)cc1	0	-6	-7	.	-1	.
O=C(Nc1ccncc1)Nc1cccc(C(F)(F)F)c1	0	0	1	25	2	14*
COc1cc(Cl)ccc1OCc1cc(C(=O)N(C)Cc2nnc(C)o2)no1	1	4	-6	0	-7	10*
COc1ccc(NC(=O)/C=C/c2c(Cl)nc3ccccn23)cc1	1	2	6	-3	4	17*
CCSC1=N/C(=C\c2ccc(C(=O)O)cc2)C(=O)S1	-6	-6	-15	1	2	20*
CCC(CC)n1[nH]c(=O)cc1N	0	1	1	0	2	14*
CCOc1ccccc1Nc1nc(-c2sc(NC(=O)c3ccco3)nc2C)cs1	-1	1	0	66*	29	2
CN(C)C(=O)N1CCN(C(=O)[C@H]2O[C@@H](n3ccc(N)nc3=O)[C@H](O)[C@@H]2O)CC1	0	-1	-2	.	2	.
COc1ccccc1C(=O)Nc1ccc(C(=O)/C=C/c2cccs2)cc1	-6	7	7	28	6	11*
CCOc1ccc(C(=O)NCC(=O)NNC(=O)CN(C)S(=O)(=O)c2ccc(Cl)cc2)cc1OCC	0	-3	-4	.	5	1
Cc1cc(C)c(C)c(S(=O)(=O)N2CCC(C(=O)Nc3ccc(S(=O)(=O)N4CCOCC4)cc3)CC2)c1C	0	7	12	0	11	19*
Cc1ccc(NC(=S)N(C)N)cc1Cl	0	-1	-1	1	-4	-2
ON=C1c2ccccc2-c2ccccc21	0	1	2	2	1	0
C#CCNC(=O)C[C@H]1C[C@@]2(C(=O)OC)C(=C[C@H](C3CCCC3)O[C@@H]2C)N(CCc2ccc(OC)c(OC)c2)C1=O	0	1	2	.	-2	.
COC(=O)[C@]12C[C@H](CC(=O)NCC34CC5CC(CC(C5)C3)C4)C(=O)N(Cc3ccccc3)C1=C[C@H](C1CCCC1)O[C@@H]2C	0	0	4	.	11	.
CCCCCCCC#Cc1ccccc1/C=N/S(=O)c1ccc(C)cc1 (configuration not stated)	.	.	.	2	.	16*
CN1CCN(C(=O)C[C@@H]2CC[C@@H]3[C@H](COC[C@@H](O)CN3Cc3cccc(Cl)c3)O2)CC1	0	2	-2	.	1	.
COc1cc(OC)cc(-c2sc3ccc(OC)cc3c2C#CCO)c1	-5	-17	-61	49*	23	2
CNc1cc(C)nc(-n2nc(C)cc2C)n1	1	-4	0	16	0	11*
Cc1ccc(C2CC(c3cccs3)=NN2C(=O)CSc2nc3ccccc3o2)cc1 (configuration not stated)	-3	-10	-38	75*	4	-1
CCOc1ccccc1NC(=O)NC(=O)N(C)S(=O)(=O)c1ccc(C)cc1	-1	0	2	64*	5	-2
COc1ccc(N2CCN(S(=O)(=O)c3c(C)n(C)c(=O)n(C)c3=O)CC2)cc1	0	0	-7	0	-3	11*
Cc1ccc(NC(=O)N2CCC(N(C)CCC(C)C)CC2)cc1F	0	2	-5	.	-2	.
COc1ccc(-c2cccc(NS(=O)(=O)c3cc([N+](=O)[O-])ccc3C)c2)nn1	0	2	4	0	29	3
SMILES	proKLK7 act	ADAM17 inh	ADAM10 inh	AHR activator	rCAG binder	NR3A LBD binder
O=C(NCC1COCCO1)C1CCN(S(=O)(=O)c2ccc(Br)s2)CC1 (configuration not stated)	0	3	-9	.	2	.
CCCCCCCCCc1nc2sc3c(c2c(=O)n1NC(=O)c1ccc([N+](=O)[O-])cc1)CC(C)(C)OC3	0	-2	9	1	21	24*
Cc1nc(SCc2cccc(F)c2)[nH]c(=O)c1C#N	0	-3	-3	-3	3	13*
O=C1Nc2ccccc2-n2nnnc2C1N1CCN(C(=O)C2CCCO2)CC1 (configuration not stated)	0	-3	-22	.	1	.
O=C(NNc1nc(-c2ccccc2)cs1)c1ccco1	0	4	9	72*	18	-3
Cc1ccc(C(=O)OCC(=O)Nc2ccc(N(C)C)cc2)cc1NC(=O)c1ccco1	0	-3	3	1	4	15*
CC(=O)Nc1ccc(NC(=O)Nc2cc(C)cc(C)c2)cc1	1	-4	-9	3	1	29*
CC1(C(=O)NS(=O)(=O)c2ccc(F)cc2F)CCN1C(=O)Cc1ccccc1 (configuration not stated)	0	-2	6	.	3	.
COc1ccc(Cl)cc1C(=O)NNC(=O)c1nn(C)c(=O)c2ccccc12	0	0	-4	66*	5	-3
COc1cccc(COc2ccccc2C2Nc3ccc(Br)cc3C(=O)N2NC(=O)c2ccncc2)c1 (configuration not stated)	-1	2	1	52*	12	-8
CCCc1nnc(NC(=O)c2nc(S(=O)(=O)Cc3cccc(C)c3)ncc2Cl)s1	1	-2	0	-1	35*	0
CN1CCc2c(sc(/N=C/c3cc(Cl)ccc3O)c2C#N)C1	0	-8	-23	11	7	-5
O=C(CCC(=O)N1CCN(c2cccc(Cl)c2)CC1)c1cccs1	0	-3	-5	4	0	-3
CN(N=Cc1ccccc1O)C(=O)c1ccccc1N	0	-4	-4	.	0	.
COC(=O)c1ccc(C(=O)Nc2ccc3nc(-c4ccncc4)[nH]c3c2)cc1	-38	-2	5	6	5	15*
CC1(c2ccc3ccccc3c2)NC(=O)N(CC(=O)Nc2cccc(S(=O)(=O)N3CCOCC3)c2)C1=O (configuration not stated)	0	2	9	49*	14	-2
COC(=O)C1=C(C)N(C)C(=NCc2ccc3c(c2)OCO3)NC1c1ccc(C(F)(F)F)cc1 (configuration not stated)	0	2	-4	.	11	.
COc1ccc(NC(=S)Nc2ccccc2)cc1	0	-2	-4	1	-2	-5
O=C(Nc1ccccc1)Nc1nc(-c2ccc(F)cc2)cs1	0	-5	-7	-4	32	6
CN(C)c1nc(N/N=C\c2ccc(Cl)c([N+](=O)[O-])c2)nc(Nc2ccc(F)cc2)n1	0	-5	-7	9	15	30*
Cc1cc(C)nc(NC(=O)c2ccc(C)c(C)c2)n1	1	0	-2	13	-3	1
COC(=O)[C@]12C[C@H](CC(=O)N3CCCCC3)C(=O)N(Cc3ccccc3)C1=C[C@H](C(C)(C)C)O[C@@H]2C	1	-4	-2	.	0	.
